Among the data in ChEMBL document CHEMBL3433997, “St. Jude Leishmania screening dataset” (2016) are inhibition values, retold here.

Format in all cases: functional
Assay [1] has as its target Solute carrier family 2, facilitated glucose transporter member 1 (Homo sapiens) (UniProt P11166). The assay can be described thus: ST_JUDE_LEISH: Cytotoxicity at 2uM final concentration against transgenic Leishmania Mexicana promastigotes LmGLUT1 that are glucose transport deficient and complemented with the human glucose transporter GLUT1. Activity is measured by DNA content using SYBR green in vitro.

The target of assay [2] is Hexose transporter 1 (Plasmodium falciparum) (UniProt O97467). The assay can be described thus: ST_JUDE_LEISH: Cytotoxicity at 2uM final concentration against transgenic Leishmania Mexicana promastigotes LmPfHT that are glucose transport deficient and complemented with the Plasmodium falciparum hexose transporter. Activity is measured by DNA content using SYBR green in vitro.

Assay [3] addresses Glucose transporter (Leishmania mexicana) (UniProt O61059). Description: ST_JUDE_LEISH: Cytotoxicity at 2uM final concentration against transgenic Leishmania Mexicana promastigotes LmGT2 that are glucose transport deficient and complemented with the L. Mexicana glucose transporter 2. Activity is measured by DNA content using SYBR green in vitro.

One may read the inhibition as the relative decrease from the control value, in per cent.

Values joined by “and” are separate entries in the source; they are usually repeats but may differ in a detail not shown here. Identical values can stand only once.

Chain of Solute carrier family 2, facilitated glucose transporter member 1 (Homo sapiens) (P11166 whole entry): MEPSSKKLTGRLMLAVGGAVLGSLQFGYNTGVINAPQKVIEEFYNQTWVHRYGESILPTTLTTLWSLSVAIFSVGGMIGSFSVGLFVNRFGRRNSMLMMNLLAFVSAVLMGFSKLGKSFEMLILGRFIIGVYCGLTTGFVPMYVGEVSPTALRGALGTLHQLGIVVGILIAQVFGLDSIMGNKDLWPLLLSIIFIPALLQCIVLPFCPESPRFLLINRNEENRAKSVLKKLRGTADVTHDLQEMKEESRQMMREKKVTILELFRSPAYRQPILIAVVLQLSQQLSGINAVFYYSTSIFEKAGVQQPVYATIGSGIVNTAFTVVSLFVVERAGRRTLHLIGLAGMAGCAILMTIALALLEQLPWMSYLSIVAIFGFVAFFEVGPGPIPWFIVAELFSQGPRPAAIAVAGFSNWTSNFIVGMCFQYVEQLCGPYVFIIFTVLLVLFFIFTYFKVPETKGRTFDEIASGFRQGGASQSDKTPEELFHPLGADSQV

With `COc1ccc2nccc(N3CCC(CCNCc4cc5c(cn4)OCCO5)CC3)c2n1`, the inhibition is -0.34% in assay [1], 0.24% in assay [2] and 1.72% in assay [3].

Regarding `CCN(CC)/C(=N\CCCCCC/N=C(\NC(=N)c1ccc(Cl)cc1)N(CC)CC)NC(=N)c1ccc(Cl)cc1`, the inhibition in assay [1] is 1.79%; in assay [2], 2.4%; in assay [3], 2.59%.

Regarding `Cc1ccccc1CNc1noc(-c2c(-c3ccccc3)noc2C)n1`, the inhibition is -2.97% in assay [1], 2.16% in assay [2] and 6.28% in assay [3].

`Cc1nc(Nc2cc(Cl)ccc2O)nc(Nc2cc(Cl)ccc2O)c1[N+](=O)[O-]`: the figures for the inhibition in assay [1], in assay [2] and in assay [3] were 4.36%, 3.14% and 1.45%, respectively.

On to `CCN1CCN(c2cc(C)c3cc(NC(=O)c4ccc(OC)c([N+](=O)[O-])c4)ccc3n2)CC1`, for which the inhibition in assay [1] is 2.21%; in assay [2] it was 2.42%; in assay [3], 2.13%.

`COc1ccc2ncc(F)c(CCN3CC(O)C(CNCc4nc5c(cc4Cl)OCC(=O)N5)C3)c2n1` (stereo unspecified): the inhibition in assay [1] is 0.46% and 5.05% and 0.19%; in assay [2] it was -1.18% and 4.64% and 0.49%; in assay [3], -0.57% and 3.05% and -1.68%.

Regarding `CCNc1cc(C(=O)N[C@@H](Cc2ccccc2)[C@H](O)CNC(CC)c2cccc(Cl)c2)cc(N2CCCC2=O)c1` (stereo partly specified), the inhibition in assay [1] is 3.51%; in assay [2], -0.75%; in assay [3] it was 3.68%.
